Each sequence was assayed against SPI1 (Homo sapiens, UniProt P17947 1-270) (assay: DAPPL (digital affinity profiling via proximity ligation, sequencing); 10 mM Tris-HCl pH 7.5, 50 mM NaCl, 1 mM DTT, 4% glycerol, room temperature, 30 min; GST-TFs on glutathione beads, 16-mer random dsDNA library, 0.1% formaldehyde crosslink after washing; high values mean tight binding). Details: protein: recombinant; tags: N-terminal GST; dsDNA, one strand shown.
In short: (§1)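 A tag-only sample was pooled with DNA-barcoded human transcription factors that had been expressed in yeast as GST fusions and captured on glutathione beads. The pools were incubated for 30 min at room temperature with 200 nmole of a random double-stranded 16-mer DNA library in Tris/NaCl/DTT/glycerol buffer, then washed, crosslinked with 0.1% formaldehyde, proximity-ligated (BsaI/T4 ligase, 1 h, 37 °C), PCR-amplified and sequenced on an Illumina NextSeq500. Binding signal is each hexamer's read frequency for a factor divided by its frequency for the tag-only sample.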

Sequence	binding signal
GAGGAA	1.64 fold enrichment (6-mer frequency, TF over GST control)
AGTGAT	1.06 fold enrichment (6-mer frequency, TF over GST control)
TGAGGA	1.07 fold enrichment (6-mer frequency, TF over GST control)
AGTGCG	1.14 fold enrichment (6-mer frequency, TF over GST control)
AGCGGA	1.26 fold enrichment (6-mer frequency, TF over GST control)
AGTGGA	1.08 fold enrichment (6-mer frequency, TF over GST control)
AGAGGA	1.22 fold enrichment (6-mer frequency, TF over GST control)
TAGGGA	1.05 fold enrichment (6-mer frequency, TF over GST control)
GGGGAA	1.21 fold enrichment (6-mer frequency, TF over GST control)
AGTGAA	1.26 fold enrichment (6-mer frequency, TF over GST control)
GTGTGC	1.01 fold enrichment (6-mer frequency, TF over GST control)
AAAGAG	1.45 fold enrichment (6-mer frequency, TF over GST control)
AAGAGG	1.56 fold enrichment (6-mer frequency, TF over GST control)
GGGAAG	1.51 fold enrichment (6-mer frequency, TF over GST control)

Each sequence was assayed against SPIB (Homo sapiens, UniProt Q01892 1-262) in the same assay as above. Details: protein: recombinant; tags: N-terminal GST; dsDNA, one strand shown.
In short: as §1

Chain of SPIB (Q01892 whole entry): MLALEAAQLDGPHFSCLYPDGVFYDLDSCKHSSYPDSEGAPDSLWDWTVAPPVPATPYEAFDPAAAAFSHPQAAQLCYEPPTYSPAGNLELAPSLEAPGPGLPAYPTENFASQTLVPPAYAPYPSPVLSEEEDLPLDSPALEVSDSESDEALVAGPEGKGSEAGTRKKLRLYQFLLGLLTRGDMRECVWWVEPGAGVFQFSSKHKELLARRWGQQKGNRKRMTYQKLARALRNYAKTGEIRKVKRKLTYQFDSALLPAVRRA

Sequence	binding signal
TCGCAG	1.04 fold enrichment (6-mer frequency, TF over GST control)
AGCGTA	1.02 fold enrichment (6-mer frequency, TF over GST control)
CGCTGA	1.01 fold enrichment (6-mer frequency, TF over GST control)
GTGGTG	1.02 fold enrichment (6-mer frequency, TF over GST control)

These sequences were tested against T1, ELK3 (Homo sapiens, UniProt P41970 1-407) in the same assay as above. Details: protein: recombinant; tags: N-terminal GST; dsDNA, one strand shown.
T1 sequence: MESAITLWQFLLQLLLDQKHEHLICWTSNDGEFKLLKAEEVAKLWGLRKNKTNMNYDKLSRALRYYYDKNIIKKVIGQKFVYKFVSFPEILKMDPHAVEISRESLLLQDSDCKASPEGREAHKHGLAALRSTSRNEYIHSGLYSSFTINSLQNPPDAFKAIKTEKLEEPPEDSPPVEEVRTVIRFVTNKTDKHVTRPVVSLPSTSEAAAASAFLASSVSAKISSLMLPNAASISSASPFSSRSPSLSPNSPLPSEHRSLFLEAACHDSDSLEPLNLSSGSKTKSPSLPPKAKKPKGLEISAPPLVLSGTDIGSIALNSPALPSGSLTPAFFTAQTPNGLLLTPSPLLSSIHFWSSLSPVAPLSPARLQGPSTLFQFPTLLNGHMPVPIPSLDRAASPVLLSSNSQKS
In short: as §1

Sequence	binding signal
CGAGCG	1.01 fold enrichment (6-mer frequency, TF over GST control)
GCCACG	1.03 fold enrichment (6-mer frequency, TF over GST control)
CGGAAT	1.01 fold enrichment (6-mer frequency, TF over GST control)
CCGTAG	1.02 fold enrichment (6-mer frequency, TF over GST control)
AAACGT	1.06 fold enrichment (6-mer frequency, TF over GST control)

What follows are sequences tested against T2, FEV (Homo sapiens, UniProt Q99581 1-238) in the same assay as above. Details: protein: recombinant; tags: N-terminal GST; dsDNA, one strand shown.
T2 sequence: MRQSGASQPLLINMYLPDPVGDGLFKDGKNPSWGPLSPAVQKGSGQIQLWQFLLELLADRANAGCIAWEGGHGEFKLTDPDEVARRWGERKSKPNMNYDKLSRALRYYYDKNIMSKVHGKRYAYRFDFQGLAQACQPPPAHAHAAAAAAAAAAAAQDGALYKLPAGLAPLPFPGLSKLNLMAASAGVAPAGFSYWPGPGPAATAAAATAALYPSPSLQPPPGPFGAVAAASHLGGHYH
In short: as §1

Sequence	binding signal
CGGCCG	1.03 fold enrichment (6-mer frequency, TF over GST control)
GGACCG	1.12 fold enrichment (6-mer frequency, TF over GST control)
CGGACA	1 fold enrichment (6-mer frequency, TF over GST control)

Each sequence was assayed against T3, ETV7 (Homo sapiens, UniProt Q9Y603 1-341) in the same assay as above. Details: protein: recombinant; tags: N-terminal GST; dsDNA, one strand shown.
T3 sequence: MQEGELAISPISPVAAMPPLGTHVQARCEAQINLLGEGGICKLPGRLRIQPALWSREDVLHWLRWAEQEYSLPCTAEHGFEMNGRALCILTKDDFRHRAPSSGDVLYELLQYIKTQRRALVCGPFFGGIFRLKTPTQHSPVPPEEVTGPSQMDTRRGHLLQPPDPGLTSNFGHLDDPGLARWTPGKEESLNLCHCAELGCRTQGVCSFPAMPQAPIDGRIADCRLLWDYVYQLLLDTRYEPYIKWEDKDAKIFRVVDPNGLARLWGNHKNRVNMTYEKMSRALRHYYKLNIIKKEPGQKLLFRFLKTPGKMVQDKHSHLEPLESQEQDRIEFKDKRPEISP
In short: as §1

Sequence	binding signal
GCCACG	1.03 fold enrichment (6-mer frequency, TF over GST control)
AAAGTG	1.04 fold enrichment (6-mer frequency, TF over GST control)
GGGTAC	1 fold enrichment (6-mer frequency, TF over GST control)
GCGCGG	1.01 fold enrichment (6-mer frequency, TF over GST control)
CACGGT	1 fold enrichment (6-mer frequency, TF over GST control)
ACGGGT	1.01 fold enrichment (6-mer frequency, TF over GST control)
GTGGTG	1 fold enrichment (6-mer frequency, TF over GST control)
CAGCGA	1.01 fold enrichment (6-mer frequency, TF over GST control)

These sequences were tested against T4, ELF5 (Homo sapiens, UniProt Q9UKW6-2 1-255) in the same assay as above. Details: protein: recombinant; tags: N-terminal GST; dsDNA, one strand shown.
T4 sequence: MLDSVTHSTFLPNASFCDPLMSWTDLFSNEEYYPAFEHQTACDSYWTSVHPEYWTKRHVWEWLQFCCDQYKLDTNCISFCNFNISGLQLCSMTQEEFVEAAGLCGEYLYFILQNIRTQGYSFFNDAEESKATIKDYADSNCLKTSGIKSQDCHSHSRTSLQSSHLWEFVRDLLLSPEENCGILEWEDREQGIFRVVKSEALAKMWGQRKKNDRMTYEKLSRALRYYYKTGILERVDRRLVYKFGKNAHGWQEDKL
In short: as §1

Sequence	binding signal
GAGGAA	1.11 fold enrichment (6-mer frequency, TF over GST control)
AGTAGT	1.07 fold enrichment (6-mer frequency, TF over GST control)
AGCAGG	1.02 fold enrichment (6-mer frequency, TF over GST control)
GGGATG	1.01 fold enrichment (6-mer frequency, TF over GST control)
TCCAGG	1.01 fold enrichment (6-mer frequency, TF over GST control)
CGGGAA	1.06 fold enrichment (6-mer frequency, TF over GST control)
CAAGGA	1.03 fold enrichment (6-mer frequency, TF over GST control)
GGGAAG	1.24 fold enrichment (6-mer frequency, TF over GST control)
GGAAGG	1 fold enrichment (6-mer frequency, TF over GST control)

Source: PMC7862700, “An all-to-all approach to the identification of sequence-specific readers for epigenetic DNA modifications on cytosine”
